# In PubChem BioAssay (EPA / NIEHS):
# The source holds several records for some structures; these can differ, active in one and inactive in another. Active and inactive are the calls of the source. The calls were made as follows: active = hit-call score of the fitted dose curve at least 0.9, where 1 is the maximum; inactive = score below 0.9.
# Key:
# [1] = read-out: Matrix Metallopeptidase 1 (MMP1), MMP1 (gene 4312); assay: BSK_MyoF_MMP1: BioMAP Diversity Plus: MyoF Assay for Matrix Metallopeptidase 1 (MMP1) Biomarker Activity (AID 2284268); conditions: primary human lung fibroblasts
# In short: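 ELISA readout of MMP1 in primary human lung fibroblast cultures, 24 h post-dosing. Gain of signal versus DMSO vehicle control defines activity. Parallel SRB staining (0.1% after 10% TCA fixation, 560 nm) flags overt cytotoxicity.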
# [2] = read-out: TIMP metallopeptidase inhibitor 1 (TIMP1), TIMP1 (gene 7076); assay: BSK_MyoF_TIMP1: BioMAP Diversity Plus: MyoF Assay for TIMP metallopeptidase inhibitor 1 (TIMP1) Biomarker Activity (AID 2284269); conditions: primary human lung fibroblasts
# In short: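 ELISA quantified TIMP-1 levels after 24 h dosing of primary human lung fibroblasts, with DMSO as baseline. Parallel SRB total protein staining (0.1% SRB after TCA fixation, 560 nm) flagged overt cytotoxicity.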
# [3] = read-out: Intercellular Adhesion Molecule 1 (ICAM1), ICAM1 (gene 3383); assay: BSK_BE3C_ICAM1: BioMAP Diversity Plus: BE3C Assay for Intercellular Adhesion Molecule 1 (ICAM1) Biomarker Activity (AID 2284278); conditions: primary human bronchial epithelial cells;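 also: cell-surface ICAM-1 protein level quantified by ELISA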
# Experimental: BSK_BE3C is a cell-based, multiplexed-readout assay that uses bronchial epithelial cell, a human lung primary cell, with measurements taken at 24 hours after chemical dosing in a 96-well plate.BSK_BE3C_ICAM1 is an assay component measured in the BSK_BE3C assay. It measures ICAM-1 antibody related to regulation of gene expression using ELISA technology.Data from the assay component BSK_BE3C_ICAM1 was analyzed at the endpoint, BSK_BE3C_ICAM1, in the positive analysis fitting direction relative to DMSO as the negative control and baseline of activity. Using a type of binding reporter, gain or loss-of-signal activity can be used to understand protein changes. To generalize the intended target to other relatable targets, this assay endpoint is annotated to the 'cell adhesion molecules' intended target family, where the subfamily is 'Immunoglobulin CAM'.
# The levels of cell surface (or secreted, indicated by the prefix "s") biomarker endpoints were measured by ELISA. Overt cytotoxicity to cells in confluent adherent cultures (all systems other than the BT system) was assessed by measuring total protein levels using sulforhodamine B (SRB) staining in parallel cultures at the time of biomarker measurements, indicated as SRB endpoints. For proliferation assays for adherent cell types, individual cell types are cultured at sub-confluence and relative cell numbers quantified by SRB staining at time points optimized for each system (48 h: 3C and CASM3C systems; 72 h: BT and HDF3CGF systems; 96 h: SAg system). SRB was performed by staining cells with 0.1% SRB after fixation with 10% TCA and reading wells at 560 nm.Viability and proliferation of PBMC (T cells) was quantified by Alamar Blue reduction for the SAg and BT systems. […] Then, Alamar Blue (20 uL/well) (Invitrogen, Cat DAL1100) was added for 6 h, and the plates were read with a fluorescence microplate reader at 546/580 nm (excitation/emission). […] Plates were read after 6 h.
# [4] = read-out: Interferon-inducible T-cell alpha chemoattractant (ITAC), CXCL11 (gene 6373); assay: BSK_BE3C_ITAC: BioMAP Diversity Plus: BE3C Assay for Interferon-inducible T-cell alpha chemoattractant (ITAC) Biomarker Activity (AID 2284279); conditions: primary human bronchial epithelial cells
# In short: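 ELISA for I-TAC in primary human bronchial epithelial cultures 24 h post-treatment, fitted relative to DMSO baseline in positive direction. Cytotoxicity checked in parallel cultures by sulforhodamine B protein staining.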
# [5] = read-out: Interleukin-8 (IL8), CXCL8 (gene 3576); assay: BSK_BE3C_IL8: BioMAP Diversity Plus: BE3C Assay for Interleukin-8 (IL8) Biomarker Activity (AID 2284280); conditions: primary human bronchial epithelial cells
# In short: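 Primary human bronchial epithelial cells (BE3C system) exposed 24 h; IL-8 measured by ELISA and fitted in positive direction versus DMSO. Overt cytotoxicity assessed by SRB total-protein staining in parallel cultures.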
# [6] = read-out: Epidermal growth factor receptor (EGFR), EGFR (gene 1956); assay: BSK_BE3C_EGFR: BioMAP Diversity Plus: BE3C Assay for Epidermal growth factor receptor (EGFR) Biomarker Activity (AID 2284281); conditions: primary human bronchial epithelial cells
# In short: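 Human primary bronchial epithelial cells (BE3C system) dosed with chemicals; EGFR measured by ELISA at 24 h, fitted in the positive direction relative to DMSO. Cytotoxicity tracked in parallel cultures by SRB total-protein staining.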
# KRT18 (gene 3875) = assay: BSK_BE3C_Keratin818: BioMAP Diversity Plus: BE3C Assay for Keratin 818 Biomarker Activity (AID 2284282); conditions: primary human bronchial epithelial cells
# In short: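 Primary human bronchial epithelial cells treated 24 h; Keratin 8/18 quantified by ELISA, fit relative to DMSO. Cytotoxicity tracked in parallel cultures by sulforhodamine B total-protein staining.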
# [7] = read-out: Matrix Metallopeptidase 9 (MMP9), MMP9 (gene 4318); assay: BSK_BE3C_MMP9: BioMAP Diversity Plus: BE3C Assay for Matrix Metallopeptidase 9 (MMP9) Biomarker Activity (AID 2284283); conditions: primary human bronchial epithelial cells
# In short: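 Human primary bronchial epithelial cells in the BE3C system were dosed with compound for 24 h. MMP-9 was measured by ELISA, and the positive-direction response was fitted relative to DMSO as baseline. Parallel SRB staining gauged cytotoxicity.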
# [8] = read-out: Plasminogen activator inhibitor-1 (PAI1), SERPINE1 (gene 5054); assay: BSK_CASM3C_PAI1: BioMAP Diversity Plus: CASM3C Assay for Plasminogen activator inhibitor-1 (PAI1) Biomarker Activity (AID 2284284); conditions: primary human coronary artery smooth muscle cells;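 also: PAI-1 protein level measured by ELISA 24 h after dosing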
# [9] = read-out: Monocyte Chemoattractant Protein-1 (MCP1), CCL2 (gene 6347); assay: BSK_hDFCGF_MCP1: BioMAP Diversity Plus: hDFCGF Assay for Monocyte Chemoattractant Protein-1 (MCP1) Biomarker Activity (AID 2284285); conditions: primary human foreskin fibroblasts
# In short: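 Human foreskin fibroblasts (hDFCGF system) were exposed to compound and secreted MCP-1 was measured by ELISA after 24 hours. Activity was fitted relative to DMSO. Cytotoxicity was checked by SRB total-protein staining in parallel cultures.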
smiles,measurement,setting,value
CCN(CC)C(=O)C(Cl)=C(C)OP(=O)(OC)OC,outcome,[1],inactive
same,outcome,[2],inactive
Cc1cc(C(C)(C)c2ccc(O)c(C)c2)ccc1O,AC50,[1],15.7 µM (active)
same,outcome,[2],inactive
C[C@]12CC[C@@H](O)C[C@@H]1CC[C@@H]1[C@@H]2CC[C@]2(C)C(=O)CC[C@@H]12,outcome,[1],inactive
same,outcome,[2],inactive
CCOC(=O)C(SP(=S)(OC)OC)c1ccccc1 (stereo not given),outcome,[1],inactive
same,outcome,[2],inactive
CC1(C)[C@H](C(=O)O[C@H](C#N)c2cccc(Oc3ccccc3)c2)[C@@H]1/C=C(\Cl)C(F)(F)F,AC50,[1],3.39 µM (active)
same,outcome,[1],inactive
same,outcome,[2],inactive
COCC(=O)N(c1c(C)cccc1C)[C@H](C)C(=O)OC,outcome,[1],inactive
same,outcome,[2],inactive
O=C(O)COc1cc(Cl)c(Cl)cc1Cl,outcome,[1],inactive
same,outcome,[2],inactive
CCOP(=O)(OCC)SCCSCC,outcome,[1],inactive
same,outcome,[2],inactive
CCCCCCCCCCCCN(C)C,outcome,[1],inactive
same,outcome,[2],inactive
CC(C)(COCC1CO1)COCC1CO1 (stereo not given),outcome,[1],inactive
same,outcome,[2],inactive
Cc1ccc2nc3sc(=O)sc3nc2c1,AC50,[1],5 µM (active)
same,outcome,[2],inactive
CCOC(=O)CC(=O)CCl,outcome,[1],inactive
same,outcome,[2],inactive
CCOC(=O)CCN(SN(C)C(=O)Oc1cccc2c1OC(C)(C)C2)C(C)C,outcome,[1],inactive
same,outcome,[2],inactive
CCCCOC(=O)COC(=O)c1ccccc1C(=O)OCCCC,outcome,[3],inactive
same,outcome,[4],inactive
same,outcome,[5],inactive
same,outcome,[6],inactive
same,outcome,KRT18 (gene 3875),inactive
same,outcome,[7],inactive
same,outcome,[8],inactive
same,outcome,[9],inactive
C#CCOC(=O)/C=C(C)/C=C/CC(C)CCCC(C)C (stereo not given),outcome,[1],inactive
same,outcome,[2],inactive
OCCCCO,outcome,[3],inactive
same,outcome,[4],inactive
same,outcome,[5],inactive
same,outcome,[6],inactive
same,outcome,KRT18 (gene 3875),inactive
same,outcome,[7],inactive
same,outcome,[8],inactive
same,outcome,[9],inactive
